Test results reported in the supplement of paper PMC8975748.
Counter-ions that a name gives are not always drawn. ± gives the standard deviation of the averaged measurements.

Columns and labels:
[1] = system: Saccharomyces cerevisiae BY4741 SeMeCo community; assay: z-score of prototroph abundance vs DMSO median; higher = larger share of this subpopulation than in DMSO controls; settings: 10 µM; 24 h; SM minimal medium; subpopulation (auxotrophy): Prototroph
Outline: (§1)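 A community of Saccharomyces cerevisiae BY4741 was built from four plasmids that each restored one auxotrophy and encoded a distinct fluorescent protein. Pre-grown overnight to OD600 1.0 and diluted to 0.3, it was dispensed at 70 µl into 384-well plates acoustically predosed with library drugs for a final 10 µM, and grown 24 h in minimal SM medium. Cells were then paraformaldehyde-fixed and imaged by automated confocal microscopy. Thresholds and autofluorescence correction came from single-auxotroph fluorescent strains, and each subpopulation's abundance was scored as a z-score relative to the vehicle-well median.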

[2] = system: Saccharomyces cerevisiae BY4741 SeMeCo community; assay: z-score of subpopulation abundance vs DMSO median, subpopulation auxotrophic for L; higher = larger share of this subpopulation than in DMSO controls; settings: 10 µM; 24 h; SM minimal medium; subpopulation (auxotrophy): L
Outline: as §1

[3] = system: Saccharomyces cerevisiae BY4741 SeMeCo community; assay: z-score of subpopulation abundance vs DMSO median, subpopulation auxotrophic for U; higher = larger share of this subpopulation than in DMSO controls; settings: 10 µM; 24 h; SM minimal medium; subpopulation (auxotrophy): U
Outline: as §1

[4] = system: Saccharomyces cerevisiae BY4741 SeMeCo community; assay: z-score of subpopulation abundance vs DMSO median, subpopulation auxotrophic for H; higher = larger share of this subpopulation than in DMSO controls; settings: 10 µM; 24 h; SM minimal medium; subpopulation (auxotrophy): H
Outline: as §1

[5] = system: Saccharomyces cerevisiae BY4741 SeMeCo community; assay: z-score of subpopulation abundance vs DMSO median, subpopulation auxotrophic for LU; higher = larger share of this subpopulation than in DMSO controls; settings: 10 µM; 24 h; SM minimal medium; subpopulation (auxotrophy): LU
Outline: as §1

[6] = system: Saccharomyces cerevisiae BY4741 SeMeCo community; assay: z-score of subpopulation abundance vs DMSO median, subpopulation auxotrophic for LM; higher = larger share of this subpopulation than in DMSO controls; settings: 10 µM; 24 h; SM minimal medium; subpopulation (auxotrophy): LM
Outline: as §1

[7] = system: Saccharomyces cerevisiae BY4741 SeMeCo community; assay: z-score of subpopulation abundance vs DMSO median, subpopulation auxotrophic for HM; higher = larger share of this subpopulation than in DMSO controls; settings: 10 µM; 24 h; SM minimal medium; subpopulation (auxotrophy): HM
Outline: as §1

[8] = system: Saccharomyces cerevisiae BY4741 SeMeCo community; assay: z-score of subpopulation abundance vs DMSO median, subpopulation auxotrophic for HU; higher = larger share of this subpopulation than in DMSO controls; settings: 10 µM; 24 h; SM minimal medium; subpopulation (auxotrophy): HU
Outline: as §1

[9] = system: Saccharomyces cerevisiae BY4741 SeMeCo community; assay: z-score of subpopulation abundance vs DMSO median, subpopulation auxotrophic for HL; higher = larger share of this subpopulation than in DMSO controls; settings: 10 µM; 24 h; SM minimal medium; subpopulation (auxotrophy): HL
Outline: as §1

[10] = system: Saccharomyces cerevisiae BY4741 SeMeCo community; assay: z-score of subpopulation abundance vs DMSO median, subpopulation auxotrophic for HLU; higher = larger share of this subpopulation than in DMSO controls; settings: 10 µM; 24 h; SM minimal medium; subpopulation (auxotrophy): HLU
Outline: as §1

[11] = system: Saccharomyces cerevisiae BY4741 SeMeCo community; assay: z-score of subpopulation abundance vs DMSO median, subpopulation auxotrophic for HLM; higher = larger share of this subpopulation than in DMSO controls; settings: 10 µM; 24 h; SM minimal medium; subpopulation (auxotrophy): HLM
Outline: as §1

[12] = system: Saccharomyces cerevisiae BY4741 SeMeCo community; assay: z-score of subpopulation abundance vs DMSO median, subpopulation auxotrophic for HUM; higher = larger share of this subpopulation than in DMSO controls; settings: 10 µM; 24 h; SM minimal medium; subpopulation (auxotrophy): HUM
Outline: as §1

[13] = system: Saccharomyces cerevisiae BY4741 SeMeCo community; assay: z-score of subpopulation abundance vs DMSO median, subpopulation auxotrophic for HLUM; higher = larger share of this subpopulation than in DMSO controls; settings: 10 µM; 24 h; SM minimal medium; subpopulation (auxotrophy): HLUM
Outline: as §1

[14] = system: Saccharomyces cerevisiae BY4741 SeMeCo community; assay: mean cell size (pixel area) (pixels); higher = larger cells; settings: 10 µM; 24 h; SM minimal medium
Outline: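 A fluorescent Saccharomyces cerevisiae BY4741 community carrying four plasmids was used, with each plasmid complementing one auxotrophy and bearing a fluorescent marker. An overnight preculture at OD600 = 1.0 was diluted to OD600 = 0.3, and 70 µl went into 384-well plates acoustically predosed with drug (final 10 µM) in SM medium for 24 h. After paraformaldehyde fixation, cells were imaged by automated confocal microscopy and analysed in Harmony, giving the mean cell pixel area per well. Each value is the average of 3 replicates. Same SeMeCo high-content imaging drug screen: Selleck FDA-approved drugs at 10 µM, 24 h in SM medium, 384-well plates, 3 replicates.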

[15] = system: Saccharomyces cerevisiae BY4741 SeMeCo community; assay: z-score of subpopulation abundance vs DMSO median, subpopulation auxotrophic for UM; higher = larger share of this subpopulation than in DMSO controls; settings: 10 µM; 24 h; SM minimal medium; subpopulation (auxotrophy): UM
Outline: as §1

[16] = system: Saccharomyces cerevisiae BY4741 SeMeCo community; assay: z-score of subpopulation abundance vs DMSO median, subpopulation auxotrophic for LUM; higher = larger share of this subpopulation than in DMSO controls; settings: 10 µM; 24 h; SM minimal medium; subpopulation (auxotrophy): LUM
Outline: as §1

[17] = system: Saccharomyces cerevisiae BY4741 SeMeCo community; assay: z-score of subpopulation abundance vs DMSO median, subpopulation auxotrophic for M; higher = larger share of this subpopulation than in DMSO controls; settings: 10 µM; 24 h; SM minimal medium; subpopulation (auxotrophy): M
Outline: as §1

Row | Compound | z-score of prototroph abundance [1] | z-score of subpopulation abundance [2] | z-score of subpopulation abundance [3] | z-score of subpopulation abundance [4] | z-score of subpopulation abundance [5] | z-score of subpopulation abundance [6] | z-score of subpopulation abundance [7] | z-score of subpopulation abundance [8] | z-score of subpopulation abundance [9] | z-score of subpopulation abundance [10] | z-score of subpopulation abundance [11] | z-score of subpopulation abundance [12] | z-score of subpopulation abundance [13] | mean cell size [14] | z-score of subpopulation abundance [15] | z-score of subpopulation abundance [16] | z-score of subpopulation abundance [17]
1 | CC1(C)S[C@@H]2[C@H](NC(=O)Cc3ccccc3)C(=O)N2[C@H]1C(=O)O [Benzylpenicillin potassium] | -0.27 | 0.24 | 0.62 | -0.83 | 0.51 | 0.02 | -0.39 | -0.05 | -0.23 | 0.89 | 0.2 | 0.17 | 0.88 | – | – | – | –
2 | Cc1c(S(=O)(=O)O)oc2c1C(=O)C(=O)c1c-2ccc2c1CCCC2(C)C [Tanshinone IIA sulfonate (sodium)] | -0.48 | 0.5 | -1.39 | 1.42 | -0.91 | -0.11 | -0.31 | – | 4.28 | -0.84 | – | 0.71 | 1.74 | 11.85 ± 0.095 | 1.77 | 1.3 | –
3 | CN1C(C(=O)Nc2ccccn2)=C(O)c2sc(Cl)cc2S1(=O)=O [Lornoxicam] | -0.29 | -0.14 | – | -0.26 | -0.21 | -0.22 | -0.77 | 0.59 | -0.56 | -0.19 | 0.08 | – | -0.1 | 12.1 ± 0.13 | 0.21 | 0.46 | –
4 | CC(C)(O/N=C(\C(=O)N[C@@H]1C(=O)N2C(C(=O)[O-])=C(C[n+]3ccccc3)CS[C@H]12)c1csc(N)n1)C(=O)O [Ceftazidime] | 0.11 | -0.23 | -0.24 | 0.63 | -0.93 | -0.09 | – | 0.43 | 0.02 | 0.34 | -0.39 | 0.14 | -0.76 | – | 0.27 | 0.05 | –
5 | CN[C@@H]1[C@@H](O[C@H]2O[C@H](CO)[C@@H](N)[C@H](O)[C@H]2O)OC2C[C@@H](N)[C@@H](O[C@H]3[C@H](O)[C@@H](O)[C@H](N)C[C@@H]3N)OC2[C@@H]1O (stereo partly drawn) [Apramycin Sulfate] | -0.43 | – | 0.87 | -0.41 | 0.41 | – | 0.03 | -0.09 | 0.24 | 0.36 | 0.1 | 0.37 | 1.47 | 12 ± 0.25 | 0.56 | – | –
6 | C#C[C@]1(O)CC[C@H]2[C@@H]3CCc4cc(OC5CCCC5)ccc4[C@H]3CC[C@@]21C [Quinestrol] | -0.35 | 1.42 | -0.2 | 0.33 | – | -0.07 | 0.17 | 0.41 | – | 0.72 | – | 0.52 | – | – | -0.33 | – | –
7 | COc1cc2c(cc1OC)C(=O)C(CC1CCN(Cc3ccccc3)CC1)C2 (stereo not drawn) [Donepezil HCl] | 0.26 | -0.02 | -0.01 | 0.71 | -0.36 | -0.26 | -0.33 | 0.45 | -0.23 | – | 0.49 | 0.3 | -1.2 | 12 ± 0.22 | -0.48 | -0.52 | 0.12
8 | COC(=O)Nc1nc2cc([S+]([O-])c3ccccc3)ccc2[nH]1 (stereo not drawn) [Oxfendazole] | – | -1.92 | 1.29 | – | 0.48 | -1.48 | -0.28 | 0.76 | 0 | – | -0.75 | 0.73 | -1.07 | 12.59 ± 0.1 | 0.53 | -0.67 | 0.39
